This is a sample that favours compounds with a hit; in the whole collection about 1.5% have one here.
HGIII-sPLA2 inh – Inhibits HGIII-sPLA2 liposome hydrolysis, primary screen; hit rate 0.56% among 370,000; QFRET BODIPY PC-A2 liposome hydrolysis, fluorescence; inhibition, % at 12.2 µM; AID 743126; Q9NZ20;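 active = inhibition above mean plus 3 SD of compounds lying within the high and low control bounds, cut at about 19% in these data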
Target sequence (Q9NZ20 whole entry, looked up): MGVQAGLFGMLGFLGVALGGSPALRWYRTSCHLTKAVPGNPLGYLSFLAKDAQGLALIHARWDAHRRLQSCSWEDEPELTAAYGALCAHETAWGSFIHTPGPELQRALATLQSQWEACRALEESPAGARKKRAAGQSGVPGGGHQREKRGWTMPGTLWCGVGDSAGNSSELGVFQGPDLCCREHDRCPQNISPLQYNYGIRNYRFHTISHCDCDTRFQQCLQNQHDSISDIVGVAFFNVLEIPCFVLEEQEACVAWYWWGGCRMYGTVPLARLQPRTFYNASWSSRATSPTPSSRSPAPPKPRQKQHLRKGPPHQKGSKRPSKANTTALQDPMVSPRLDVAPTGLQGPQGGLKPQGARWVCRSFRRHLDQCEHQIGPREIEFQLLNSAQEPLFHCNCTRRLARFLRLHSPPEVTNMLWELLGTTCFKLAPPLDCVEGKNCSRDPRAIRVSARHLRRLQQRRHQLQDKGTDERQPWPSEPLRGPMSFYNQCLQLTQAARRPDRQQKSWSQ
Rin1 Abl inh – human Rin1-Abl interaction inhibition; P00519+Q13671; TR-FRET Rin1/Abl binding, biochemical; hit rate 0.4% among 360,000; inhibition, % at 7.35 µM; in the data active = inhibition above about 5%, passing the limit was not always enough
ARNT-TACC3 inh – disruptors of human ARNT/TACC3 interaction; Q9Y6A5; AlphaScreen His-ARNT PAS-B/GST-TACC3 binding, luminescence; TACC3 fragment carries E629A point mutation; AID 623870; inhibition, % at 9.99 µM; hit rate 0.66% among 390,000;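 active = mean inhibition of replicates at least 50% and at least half of replicates each reaching 50%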
AI-2 QS modul – modulates the Vibrio harveyi AI-2 quorum sensing system. hit rate 0.4% among 300,000. activity change, % at 7.5 µM. Vibrio harveyi JMH597 AI-2 luminescence/OD600 ratio, 9 h; active compounds read low; strain lacks LuxN and CqsS sensors; 0 = neutral-control median. AID 2094; in the data active = activity change below about -75%, passing the limit was not always enough;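 also: luminescence divided by OD600 gain over 9 h not by final OD600 alone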
Rin1-Abl confirm – confirmation of inhibitors of human Rin1-Abl interaction; shares compounds with Rin1 Abl inh; TR-FRET Rin1-Abl binding, purified proteins; hit rate 49% among 1,300; inhibition, % at 7.35 µM
GFP quench-1 – quenches GFP fluorescence, counter-screen for Rin1-Abl inhibitors; inhibition, % at 6.75 µM; hit rate 8.5% among 1,300; AID 602125; inhibitors/quenchers counterscreen; shares compounds with Rin1 Abl inh;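 also: ABL1-eGFP fusion protein alone without its partner RIN1-SBP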
GFP quench dose – counter-screen for Rin1-Abl inhibitors: GFP quenchers, dose response. shares compounds with Rin1 Abl inh. GFP fluorescence interference/quenching counterscreen. IC50, µM. 230 tested, under 10 active. AID 602182; call rule not given here;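 also: ABL1-eGFP fusion protein alone without its RIN1 binding partner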
GFP quench-2 – counter-screen for Rin1-Abl interaction inhibitors: GFP fluorescence quenching; shares compounds with Rin1 Abl inh; GFP fluorescence quenching counterscreen, biochemical; IC50, µM; 25 tested, under 10 active; AID 602397; call rule not given here
Large screens that a line does not name were inactive (follow-up assays come after a bar, where shown). Rule as the data show it, unless noted: active = inhibition above about 6.5%; inactive = the rest.

COc1ccc(CC(=O)NNC(=S)NC(=O)c2cccnc2)cc1	Rin1 Abl inh 6.8 | Rin1-Abl confirm inactive | GFP quench-1 inactive
CC(NC(=O)COC(=O)Cc1ccccc1[N+](=O)[O-])c1ccccc1 (stereo not drawn)	none
O=C1CNC(=O)N1CC(O)Cn1c2ccccc2c2ccccc21 (stereo not drawn)	Rin1 Abl inh 24 | Rin1-Abl confirm 28 | GFP quench-1 inactive | GFP quench dose inactive
C[C@H](CO)N1C[C@H](C)[C@H](CN(C)CC2CC2)Oc2ccc(NC(=O)Cn3cnnn3)cc2CC1=O	none (no result: HGIII-sPLA2 inh, Rin1 Abl inh, AI-2 QS modul)
C/C(=N/NC(=O)c1cc(O)c(O)c(O)c1)c1ccc([N+](=O)[O-])cc1	Rin1 Abl inh 40.8 (no result: ARNT-TACC3 inh) | Rin1-Abl confirm 45.9 | GFP quench-1 20.6
CCOC(=O)c1ccc(NC(=O)COc2ccccc2CNCCc2ccccc2)cc1	Rin1 Abl inh 19 | Rin1-Abl confirm 24 | GFP quench-1 inactive | GFP quench dose inactive
c1ccc(C(c2ccccn2)c2ccccn2)cc1	Rin1 Abl inh 6.5 | Rin1-Abl confirm 7.3 | GFP quench-1 inactive
C[C@H](NC(=O)C[C@H]1CC[C@@H]2[C@H](COC[C@H](O)CN2C)O1)c1ccccc1	none (no result: HGIII-sPLA2 inh, Rin1 Abl inh, AI-2 QS modul)
Cc1ccccc1NC(=S)NNC(=O)c1ccoc1C	none (no result: ARNT-TACC3 inh)
Nc1cccc(-c2cccc3nncn23)c1	none (no result: ARNT-TACC3 inh, AI-2 QS modul)
Cc1cccc(N(Cc2ccccc2)C(=O)c2ccc(S(C)(=O)=O)cc2)c1	Rin1 Abl inh 8.3 | Rin1-Abl confirm inactive | GFP quench-1 inactive
CCc1nnc(NC(=O)c2c(OC)cccc2OC)s1	none
C[C@@H]1CCCCO[C@H](CN(C)C(=O)Nc2ccccc2)[C@@H](C)CN([C@@H](C)CO)C(=O)c2cc(NS(=O)(=O)c3ccccc3)ccc2O1	none (no result: HGIII-sPLA2 inh, Rin1 Abl inh, AI-2 QS modul)
CCNC(=O)C[C@@H]1CC[C@@H]2[C@H](COc3ccc(NC(=O)c4ccc(C(F)(F)F)cc4)cc3C(=O)N2C)O1	none (no result: HGIII-sPLA2 inh, Rin1 Abl inh, AI-2 QS modul)
C[C@H](CO)N1C[C@H](C)[C@H](CN(C)S(C)(=O)=O)Oc2ccc(NS(=O)(=O)c3cn(C)cn3)cc2C1=O	none (no result: HGIII-sPLA2 inh, Rin1 Abl inh, AI-2 QS modul)
CCOC(=O)c1ccc(NC(=O)N2CCN(c3ccccc3OC)CC2)cc1	Rin1 Abl inh 9.4 (no result: ARNT-TACC3 inh) | Rin1-Abl confirm 16 | GFP quench-1 inactive
O=C(Nc1ccccc1)[C@@H]1[C@@H](CO)[C@@H]2Cn3c(cccc3=O)[C@@H]2N1Cc1ccccc1Cl	none (no result: HGIII-sPLA2 inh, Rin1 Abl inh, AI-2 QS modul)
COCC(=O)Nc1ccc2c(c1)C(=O)N(C)C[C@@H](OC)[C@@H](C)CN(CC1CC1)[C@H](C)CO2	none (no result: HGIII-sPLA2 inh, Rin1 Abl inh, AI-2 QS modul)
Cc1cc(=O)oc2c(C)c(OCC(=O)N3CCN(C(=O)C4COc5ccccc5O4)CC3)ccc12 (stereo not drawn)	Rin1 Abl inh 10.0 | Rin1-Abl confirm inactive | GFP quench-1 inactive
COc1ccc(C)cc1NC(=O)CN(C)C1CCCCC1	Rin1 Abl inh 15.0 | Rin1-Abl confirm inactive | GFP quench-1 inactive
CC1=NN(c2ccccc2)C(=O)/C1=C/c1cccc(C)c1	Rin1 Abl inh 9.4 | Rin1-Abl confirm inactive | GFP quench-1 inactive
C[C@H]1CCCCO[C@H](CN(C)Cc2ccc(C(=O)O)cc2)[C@@H](C)CN([C@@H](C)CO)C(=O)c2cc(NS(=O)(=O)c3cccs3)ccc2O1	none (no result: HGIII-sPLA2 inh, Rin1 Abl inh, AI-2 QS modul)
CN(C(=O)c1ccc(NC(=O)Cc2ccc(NC(=O)C3CCN(C(=O)c4ccccc4)CC3)cc2)cc1)C1CC1	Rin1 Abl inh 77.2 (no result: AI-2 QS modul) | Rin1-Abl confirm 79.3 | GFP quench-1 inactive | GFP quench dose inactive | GFP quench-2 inactive
C[C@H](CO)N1C[C@H](C)[C@@H](CN(C)C)Oc2cc(C#CC3CC3)ccc2S1(=O)=O	none (no result: HGIII-sPLA2 inh, Rin1 Abl inh, AI-2 QS modul)
COc1ccccc1NCC(=O)Nc1cc(S(=O)(=O)N2CCOCC2)ccc1N1CCOCC1	Rin1 Abl inh 9.2 | Rin1-Abl confirm 8.2 | GFP quench-1 inactive
CN(C)c1ccc(O)c2c1CC1CC3[C@@H](N(C)C)C(=O)C(C(N)=O)C(=O)[C@]3(O)C(=O)C1C2=O (stereo partly drawn)	Rin1 Abl inh 13, ARNT-TACC3 inh 60 (no result: AI-2 QS modul) | Rin1-Abl confirm 7.8 | GFP quench-1 inactive
CCOc1ccc(C(C(=O)NCC2CCCO2)N(C(=O)c2snc(C(N)=O)c2N)c2ccc3c(c2)OCCO3)cc1 (stereo not drawn)	Rin1 Abl inh 16.0 | Rin1-Abl confirm 23.1 | GFP quench-1 inactive
N#Cc1ccccc1Sc1ccccc1C(=O)NCC(c1ccco1)N1CCCC1 (stereo not drawn)	Rin1 Abl inh 49 (no result: ARNT-TACC3 inh) | Rin1-Abl confirm 62 | GFP quench-1 inactive | GFP quench dose inactive | GFP quench-2 inactive
Cc1nc(C)n(C)c(=O)c1-c1ccccc1	Rin1 Abl inh 39.9 | Rin1-Abl confirm inactive | GFP quench-1 inactive

Bioassay records (PubChem)
